Screening data: PubChem, several laboratories
VHR inh abs: inhibitors of human VHR1 phosphatase (DUSP3) | 0.52% of 290,000 active | AID 1654 | inhibition, % at 13.3 µM | recombinant VHR phosphatase, pNPP absorbance; in the data active = inhibition above about 50%
CCHFV vOTU inh: CCHFV vOTU protease inhibition; Pep-AMC fluorescence; inhibition, % at 11.5 µM; 0.55% of 370,000 active; AID 651958; in the data active = inhibition above about 30%; also: 0% = vehicle wells with enzyme and 100% = no enzyme wells
SSB-PriA inh: inhibitors of Klebsiella pneumoniae PriA binding to SSB C-terminal tail. inhibition, % at 33 µM. 0.6% of 430,000 active. AID 1272365. AlphaScreen SSBct-PriA binding, biotinylated peptide; in the data active = inhibition mostly above about 37%, no sharp cut-off; inactive = mostly below about 20%;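 also: plate controls were negative control peptide for no effect and reference peptide for full effect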
3CLpro inhibitor: SARS-CoV 3CLpro protease inhibition; recombinant SARS-CoV 3CLpro, quenched FRET peptide cleavage; inhibition, % at 6 µM; 0.14% of 290,000 active; AID 1706; in the data active = inhibition above about 12%
RecA splice inh: Mtb RecA intein splicing inhibition | P9WHJ3 | cell-free RecA intein splicing, fluorescence | inhibition, % (no concentration beside the values) | 0.75% of 290,000 active | AID 2221; in the data active = inhibition above about 30%;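 also: 0% = vehicle wells and 100% = reference inhibitor control wells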
Target sequence (P9WHJ3 whole entry, looked up, canonical isoform): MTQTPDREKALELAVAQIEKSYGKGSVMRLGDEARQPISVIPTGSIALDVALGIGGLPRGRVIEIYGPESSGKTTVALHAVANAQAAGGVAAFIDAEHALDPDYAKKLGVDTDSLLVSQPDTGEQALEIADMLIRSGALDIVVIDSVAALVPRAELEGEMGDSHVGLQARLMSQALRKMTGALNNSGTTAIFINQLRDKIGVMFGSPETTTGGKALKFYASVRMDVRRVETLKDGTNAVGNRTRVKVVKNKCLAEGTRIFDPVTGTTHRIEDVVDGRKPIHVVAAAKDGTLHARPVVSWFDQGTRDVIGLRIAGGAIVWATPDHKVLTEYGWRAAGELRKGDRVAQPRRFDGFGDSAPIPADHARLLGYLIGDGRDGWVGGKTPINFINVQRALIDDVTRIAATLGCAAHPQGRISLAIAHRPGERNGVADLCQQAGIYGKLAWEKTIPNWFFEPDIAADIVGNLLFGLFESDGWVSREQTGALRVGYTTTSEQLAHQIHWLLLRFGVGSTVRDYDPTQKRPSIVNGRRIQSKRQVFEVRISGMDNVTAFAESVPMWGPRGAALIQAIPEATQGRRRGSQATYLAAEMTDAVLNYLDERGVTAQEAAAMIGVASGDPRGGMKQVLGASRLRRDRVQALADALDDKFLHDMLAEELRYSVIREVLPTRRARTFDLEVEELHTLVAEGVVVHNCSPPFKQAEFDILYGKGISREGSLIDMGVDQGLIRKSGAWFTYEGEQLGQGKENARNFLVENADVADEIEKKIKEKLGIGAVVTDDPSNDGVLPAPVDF
Starred values were filed as active, the others as inactive; ! = not active in a repeat. A selection: hits, their analogues and other compounds. The true share with any hit is near 1.7%.

How did COC(=O)c1ccc(NC(=O)COc2coc(CN3c4ccccc4CC3C)cc2=O)cc1 (centres undefined) do in these assays?
SSB-PriA inh: 4.0

How did O=C(NCCN1CCOCC1)c1ccc2ccccc2c1 do in these assays?
VHR inh abs: 27.7; CCHFV vOTU inh: 3.6; SSB-PriA inh: 2.8; 3CLpro inhibitor: 1.9; RecA splice inh: 2.5

How did O=C(Cc1c(F)cccc1Cl)NCC1(c2cccs2)CCCC1 do in these assays?
SSB-PriA inh: -5.0

Results for CC(C)(C)c1ccc(NC(=O)c2ccc(Cl)cc2)c([N+](=O)[O-])c1 ?
SSB-PriA inh: 63.5*

Results for Cc1cc(=O)n(Cc2ccc(OC(C)C)cc2)c(=S)[nH]1 ?
VHR inh abs: 52.5*; CCHFV vOTU inh: -4.4; SSB-PriA inh: -7.7; 3CLpro inhibitor: 1.0; RecA splice inh: -0.6

How did CC1CC(C)CN(c2oc(-c3ccccc3F)nc2C#N)C1 (centres undefined) do in these assays?
VHR inh abs: 22.2; CCHFV vOTU inh: -30.0; SSB-PriA inh: 49.8*; 3CLpro inhibitor: 3.5; RecA splice inh: -3.4

How did COc1cc2nc(N(CCN(C)C)C(=O)c3ccc4ccccc4c3)sc2cc1OC do in these assays?
VHR inh abs: -7.2; SSB-PriA inh: 39.0*!; 3CLpro inhibitor: -11.6; RecA splice inh: 4.8

How did Cc1ccc(NC(=O)C(=O)NCc2ccccn2)c([N+](=O)[O-])c1 do in these assays?
SSB-PriA inh: 3.0

How did CN(C)c1ccc(C=NN2C(=S)SC(C)(C)C2N(O)C(=O)Nc2ccc([N+](=O)[O-])cc2)cc1 (centres undefined) do in these assays?
SSB-PriA inh: 45.5*

How did O=C(NNc1ccc(C(F)(F)F)cc1[N+](=O)[O-])c1ccc(NS(=O)(=O)c2ccc(F)cc2)cc1 do in these assays?
VHR inh abs: -7.2; CCHFV vOTU inh: 26.2; SSB-PriA inh: 60.1*; 3CLpro inhibitor: 8.8; RecA splice inh: 1.6

What do the screens show for `CN(C)CCCNC(=O)C[C@H]1C[C@H](C(=O)N2CCCCC2)[C@@]2(CCc3ccccc3)c3[nH]c4cc(-c5ccco5)ccc4c3CCN2C1=O`?
CCHFV vOTU inh: -14.2; SSB-PriA inh: 46.0*

What do the screens show for `CCC(NS(=O)(=O)c1ccc(C)cc1)C(=O)N1CCN(c2ccccn2)CC1` (centres undefined)?
VHR inh abs: 50.0*; CCHFV vOTU inh: 3.8; SSB-PriA inh: -3.6; 3CLpro inhibitor: -3.6; RecA splice inh: -1.6

Results for c1cnc2c(SCc3ccncc3)cccc2c1 ?
SSB-PriA inh: 32.8

Results for Cc1nn(-c2ccccc2)c(C)c1C=NNc1nc2ccccc2[nH]1 ?
SSB-PriA inh: 56.0*

Results for NC(=O)Cc1csc(Nc2ccc(OC(F)(F)F)cc2)n1 ?
SSB-PriA inh: 2.0

How did Cc1cccc(Nc2nc(Cl)ncc2F)c1C do in these assays?
VHR inh abs: 59.7*; CCHFV vOTU inh: -7.1; SSB-PriA inh: 1.2; 3CLpro inhibitor: -1.8; RecA splice inh: 1.5

How did O=C(OCc1ccc([N+](=O)[O-])cc1)c1ccc(S(=O)(=O)NCC2CCCO2)cc1 (centres undefined) do in these assays?
SSB-PriA inh: 8.0

Results for C=CC#CC[N+]1(CC#Cc2ccccc2)CCOCC1 ?
VHR inh abs: 8.2; CCHFV vOTU inh: -0.9; SSB-PriA inh: 53.6*; 3CLpro inhibitor: -2.2; RecA splice inh: 1.9

Results for COc1ccc(C=Nc2c(-c3ccc(OC)cc3)nc3n2CCS3)cc1 ?
SSB-PriA inh: 55.9*

What do the screens show for `Cn1c(CO)c(-c2ccccc2)c2cc([N+](=O)[O-])ccc21`?
VHR inh abs: 0.1; CCHFV vOTU inh: 12.9; SSB-PriA inh: 5.8; 3CLpro inhibitor: 2.4; RecA splice inh: -3.5

How did Cc1ccc(C(=O)NCCCNCCCNC(=O)c2ccc(C)nc2)cn1 do in these assays?
VHR inh abs: 4.3; CCHFV vOTU inh: -0.4; SSB-PriA inh: -16.8; 3CLpro inhibitor: 0.4; RecA splice inh: -7.1

Results for C[N+](C)(C)CCCCCC[N+](C)(C)C ?
CCHFV vOTU inh: -5.3; SSB-PriA inh: -19.5; RecA splice inh: -1.7

What do the screens show for `O=C(CN1C(=O)COc2ccccc21)N1CCOCC1`?
VHR inh abs: -9.0; CCHFV vOTU inh: 7.4; SSB-PriA inh: -10.4; 3CLpro inhibitor: -1.5; RecA splice inh: -2.7

How did CC1CCCCC1NC(=O)NC(=O)CCl (centres undefined) do in these assays?
VHR inh abs: 2.6; CCHFV vOTU inh: 4.7; SSB-PriA inh: -4.3; 3CLpro inhibitor: 7.5; RecA splice inh: 33.5*

How did Cc1cccc(C(=O)Nc2nc(-c3ccccn3)cs2)c1C do in these assays?
SSB-PriA inh: 73.2*

How did Cn1c2ccccc2c(=O)c2c(=O)n(Cc3cccc4ccccc34)cnc21 do in these assays?
CCHFV vOTU inh: 3.5

Results for CCCCCc1c(-c2ccccc2F)ncn1CCc1ccccc1OC ?
CCHFV vOTU inh: 19.6

Results for O=C(Nc1nc2c(Br)cccc2s1)c1ccc(Br)s1 ?
SSB-PriA inh: -1.0

What do the screens show for `COc1ccc(SCC2CCN(C(=O)c3cccc(N(C)C)c3)CC2)cc1`?
SSB-PriA inh: 42.0*

How did O=C(O)c1cnsn1 do in these assays?
SSB-PriA inh: -12.0

How did S=C(NCc1ccccc1)Nc1ccncc1 do in these assays?
VHR inh abs: 52.8*; CCHFV vOTU inh: -10.1; SSB-PriA inh: -6.7; 3CLpro inhibitor: 0.1; RecA splice inh: 2.5

Results for CC(=O)c1c(N2CCN(C)CC2)[nH]c(-c2ccccc2)nc1=S ?
VHR inh abs: -11.5; CCHFV vOTU inh: 26.9; SSB-PriA inh: 46.2*; 3CLpro inhibitor: -3.8; RecA splice inh: 0.7

What do the screens show for `Cc1cc2ccccn2c1C(=O)c1cc([N+](=O)[O-])cc([N+](=O)[O-])c1`?
VHR inh abs: 16.7; CCHFV vOTU inh: 8.8; SSB-PriA inh: 49.1*; 3CLpro inhibitor: 3.0; RecA splice inh: 1.4

What do the screens show for `O=C(NCCc1c[nH]c2ccccc12)C1CN(S(=O)(=O)C2CC2)C1`?
SSB-PriA inh: -10.0

Results for O=C(O)Cc1c(Br)oc2ccc3ccccc3c12 ?
SSB-PriA inh: -4.0

What do the screens show for `CCCn1c(SCC(=O)NC2CCCCC2)nnc1-c1ccco1`?
VHR inh abs: 57.6*; CCHFV vOTU inh: 6.6; SSB-PriA inh: -3.1; 3CLpro inhibitor: -3.2; RecA splice inh: -0.2

What do the screens show for `Cc1c(C#N)c(NC(=O)CCl)n(Cc2cccs2)c1C`?
VHR inh abs: 20.2; CCHFV vOTU inh: 1.8; SSB-PriA inh: -7.5; 3CLpro inhibitor: 2.6; RecA splice inh: 65.2*
